FadD28 binding – inhibitors of Mycobacterium tuberculosis FadD28 bisubstrate binding | inhibition, % at 12.5 µM | 360,000 compounds, 0.22% hits | FadD28 bisubstrate probe binding, fluorescence polarization | AID 588549; in the data active = inhibition above about 8.5%, passing the limit was not always enough
Mtb BioA inh – inhibitors of Mycobacterium tuberculosis BioA enzyme. purified M. tuberculosis BioA enzyme, plate reader. inhibition, % at 9.99 µM. 360,000 compounds, 0.096% hits. AID 602481; in the data active = inhibition above about 40%
GDH-TPI counter – GDH-TPI coupled enzyme inhibition counter-screen. GDH-TPI coupled enzyme counterscreen, NADH absorbance. 360,000 compounds, 1.2% hits. AID 588335. inhibition, % at 4.8 µM; in the data active = inhibition above about 30%;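 also: 0% = DMSO wells and 100% = wells lacking the enzyme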
Mtb FBA inh – inhibits M. tuberculosis FBA enzyme. inhibition, % at 1 µM. purified M. tuberculosis FBA, fluorescence read-out. P9WQA3. 360,000 compounds, 2.3% hits; in the data active = inhibition above about 27%;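 also: 0% = vehicle and 100% = reference inhibitor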
Target sequence (P9WQA3 whole entry, looked up): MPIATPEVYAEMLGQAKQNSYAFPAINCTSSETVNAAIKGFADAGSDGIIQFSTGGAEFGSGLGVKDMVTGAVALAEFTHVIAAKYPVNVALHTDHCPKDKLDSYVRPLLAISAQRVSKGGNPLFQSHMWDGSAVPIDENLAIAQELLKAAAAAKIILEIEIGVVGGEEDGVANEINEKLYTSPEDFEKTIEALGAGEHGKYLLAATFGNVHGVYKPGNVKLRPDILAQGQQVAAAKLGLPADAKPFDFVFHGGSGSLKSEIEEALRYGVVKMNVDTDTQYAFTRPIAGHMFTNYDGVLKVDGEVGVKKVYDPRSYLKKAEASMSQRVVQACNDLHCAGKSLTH
Rv3671c inh – inhibits the M. tuberculosis serine protease Rv3671c; P9WHR9; inhibition, % at 5.96 µM; 320,000 compounds, 0.048% hits; AID 2606; in the data active = inhibition above about 38%;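 also: extracellular domain of Rv3671c used as enzyme; 0% = enzyme with DMSO and 100% = no enzyme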
* hit, by the source's call; · = not tested or not shown; + = active, no number. Shown are actives, neighbours in structure and some others; about 3% of the full set was active somewhere.

SMILES	FadD28 binding	Mtb BioA inh	GDH-TPI counter	Mtb FBA inh	Rv3671c inh
O=C1NC(=Nc2ccccc2)S/C1=C\c1ccccc1	-1.8	-2.5	33.2*	-0.4	-8.6
c1ccc2c(c1)Cn1nnnc1-2	-1.6	-1.5	-1.5	135.4*	-5.1
N#Cc1nc(-c2ccccc2F)oc1NCc1ccccc1	-0.7	0.0	15.0	141.5*	-9.2
COc1ccc(NC(=O)c2sc3nc(-c4cccnc4)ccc3c2N)cc1	-1.7	-2.9	39.3*	-1.0	5.6
O=C(O)c1ccc(N/N=C/C=C/c2ccccc2)cc1	2.8	0.4	33.0*	2.1	3.8
Cc1c(OC(C)C(=O)NCCCN2CCOCC2)ccc2c3c(c(=O)oc12)CCC3 (stereo unspecified)	-2.1	15.9	11.1	17.7	-1.4
N#Cc1nc(-c2cccs2)oc1NCc1ccc2c(c1)OCO2	-1.7	3.3	27.4	112.3*	-8.0
CCOC(=O)c1ccccc1OCc1cc(/C=N/NC(=O)c2ccncc2)ccc1OC	-7.2	-2.0	37.9*	2.9	-28.4
COc1ccccc1NC(=O)N1C[C@@H](C)[C@H](OC)CN(C)C(=O)c2ccc(NC(=O)c3cc(C)on3)cc2OC[C@H]1C	·	-0.4	·	·	·
Cc1nc(N2CCOCC2)c2c(C)c(C(=O)Nc3ccccc3Cl)sc2n1	-5.8	0.1	30.9*	-2.6	16.7
CCOc1cc(/C=C(/C#N)c2ccc(F)cc2)ccc1OCc1ccc(C(=O)O)o1	-5.1	3.6	33.8*	2.5	0.3
Cc1ccc(C(=O)NCCSCc2ccc(Cl)cc2Cl)cc1[N+](=O)[O-]	16.9*	·	2.8	-3.3	-24.7
CNC(=O)c1cc2c(=O)n3cccc(C)c3nc2n(C(C)C)c1=N	-2.8	0.7	7.2	+	6.8
COC(=O)C1C(=O)C=C(Nc2ccc(F)cc2F)CC1c1ccc(OC)cc1 (stereo unspecified)	-0.7	19.3	6.5	-1.4	1.4
COc1ccc(S(=O)(=O)/N=C2/NC(=O)/C(=C/c3ccco3)S2)cc1	20.1*	·	10.0	-6.8	2.8
CCOC(=O)c1n[nH]n(-c2cc(Cl)cc(Cl)c2)c1=O	0.0	-0.9	-2.2	2.3	-1.1
Cc1cc(/C=N/NC(=O)c2ccncc2)c(C)n1-c1ccccc1	-1.9	·	18.6	0.0	3.3
O=C(COC(=O)c1ccccc1Br)NCCC1=CCCCC1	1.8	-0.5	-1.9	-0.4	9.7
CN(C)c1ccc(C=NCC2(O)CCOC(C)(C)C2)cc1 (stereo unspecified)	1.1	0.2	47.7*	2.0	5.2
C[C@H]1CCCCO[C@H](CN(C)S(=O)(=O)c2ccc(Cl)cc2)[C@@H](C)CN([C@@H](C)CO)C(=O)c2cc(NS(=O)(=O)c3cccs3)ccc2O1	·	-2.0	·	·	·
O=C(NC1CCCCC1)N1Cc2cc(-c3cccc(F)c3)ccc2-n2nncc2C1	-1.5	-3.4	·	0.7	·
CCc1nn(CC(=O)NCCCN2CCOCC2)c(=O)c2cc3c(OC)cccc3n12	-1.9	-1.2	15.7	112.4*	·
CC(NC(=O)C1=CC=CN2CCS(=O)(=O)N=C12)c1ccc(Cl)c(Cl)c1 (stereo unspecified)	-1.5	·	17.5	15.9	0.5
COc1ccc(-c2cc(C(=O)N3CCCCCC3)c3ccccc3n2)cc1	-1.5	·	14.8	150.0*	·
C[C@H]1CN([C@@H](C)CO)C(=O)CCCn2nncc2CO[C@@H]1CN(C)C(=O)c1cc(-c2ccccc2)on1	·	1.3	·	·	·
SMILES	FadD28 binding	Mtb BioA inh	GDH-TPI counter	Mtb FBA inh	Rv3671c inh
COc1ccc(/C=N/NC(=O)c2[nH]c3ccc(Br)cc3c2-c2ccccc2)c(C(=O)O)c1OC	-9.3	2.0	38.8*	6.7	-14.9
Cc1ccc(/C=N/NC(=O)c2cccc3ccccc23)o1	-1.9	·	11.9	-1.1	-2.7
C[C@H]1CN([C@@H](C)CO)C(=O)Cc2cc(NC(=O)Nc3cccc4ccccc34)ccc2O[C@H]1CN(C)S(=O)(=O)c1cccs1	·	-1.0	·	·	·
CC1=C(O)C(=O)C(C2=C(O)C(=O)C(C)=C(O)C2=O)=C(O)C1=O	-0.1	-0.8	49.0*	4.3	·
CCOC(=O)c1c(-c2ccccc2)oc2ccc(OCC(=O)NNC(=O)CCC(=O)O)cc12	-4.9	3.0	7.6	122.3*	·
O=C(N[C@H]1CC[C@@H](CCNS(=O)(=O)c2ccc(F)cc2)O[C@H]1CO)c1cnccn1	·	-2.5	·	·	·
O=P(O)(O)c1cc(-c2ccccc2)oc1-c1ccccc1	-0.8	·	37.4*	163.7*	6.3
O=C(N[C@H]1CC[C@H](CCn2cc(C3(O)CCCC3)nn2)O[C@H]1CO)C1CCCC1	·	-1.7	·	·	·
O=C(NCC[C@H]1CC[C@H](NC(=O)c2ccc3c(c2)OCO3)[C@@H](CO)O1)Nc1ccc(Cl)cc1	·	-2.9	·	·	·
Cc1noc(C)c1NC(=O)Nc1ccc2c(c1)C(=O)N([C@@H](C)CO)C[C@H](C)[C@@H](CN(C)C(=O)Nc1ccc(C(F)(F)F)cc1)OCCCC[C@H](C)O2	·	0.5	·	·	·
O=C(Cc1ccccn1)NCC[C@@H]1CC[C@@H](NC(=O)Nc2ccc(F)cc2)[C@@H](CO)O1	·	1.8	·	·	·
C[C@H](CO)N1C[C@H](C)[C@H](CN(C)Cc2ccc(C(F)(F)F)cc2)Oc2ccc(NS(=O)(=O)c3cn(C)cn3)cc2CC1=O	·	-0.8	·	·	·
CNC[C@@H]1Oc2cc(C#CCN(C)C)ccc2S(=O)(=O)N([C@@H](C)CO)C[C@H]1C	·	7.3	·	·	·
CCS(=O)(=O)c1ccc(O)c(NC(=O)/C=C/c2ccc(Cl)cc2)c1	-2.2	-0.1	33.8*	-3.2	-4.2
O=C(Nc1nccs1)[C@@H]1[C@@H](CO)[C@@H]2Cn3c(cccc3=O)[C@H]1N2C(=O)C1CC1	·	0.7	·	·	·
CS(=O)(=O)c1ccc2nc(NC(=O)c3ccco3)sc2c1	-4.1	-0.9	46.0*	-2.4	1.1
COc1ccc(S(=O)(=O)/N=C2/NC(=O)/C(=C\c3ccco3)S2)cc1	7.5	·	25.1	-2.1	-16.0
CNc1cncc(-c2ccc(CN(C)C)cc2)n1	-3.5	-0.1	5.8	+	·
CC(C)(C)c1cc[n+](-c2[nH]c(=O)sc2/C=N/NC([S-])=Nc2ccccc2)cc1	1.0	-18.3	36.8*	-8.1	8.6
COc1cccc(C2=NCCc3cc4c(cc32)OCO4)c1OC	-1.7	-0.5	10.7	-0.8	-4.4
Cc1ccc(-c2c(C#N)c(N)n(-c3ccc(Cl)cc3)c(=O)c2C#N)cc1	-1.0	-0.2	31.2*	1.9	·
Cc1ccc(-c2cc(C(=O)N3CC(C)OC(C)C3)c3ccccc3n2)o1 (stereo unspecified)	-3.6	-0.9	11.7	145.5*	-2.2
C[C@H]1CCCCO[C@@H](CN(C)C(=O)CCC(F)(F)F)[C@@H](C)CN([C@@H](C)CO)C(=O)c2cc(NC(=O)NC3CCCCC3)ccc2O1	·	5.1	·	·	·
O=C(COc1ccccc1)Nc1cccc(-c2cn3cccnc3n2)c1	-4.2	38.0	2.1	+	7.5
CN(C)CC(=O)N[C@H]1CC[C@H](CCNC(=O)Nc2ccc(C(F)(F)F)cc2)O[C@H]1CO	·	1.3	·	·	·
O=C1NCCc2c1[nH]c1ccccc21	-3.7	·	-4.0	27.2*	0.8
CNc1cncc(-c2ccc(CN3CCOCC3)cc2)n1	-3.0	0.8	11.5	+	·
CCOC(=O)CC(=O)CSc1nc2c(c(-c3cccs3)c1C#N)CCC2	0.3	-0.4	7.1	2.3	-20.4

Source: PubChem BioAssay (several laboratories)
